Screening results (PubChem BioAssay)
JMJD2A Tudor inh: qHTS Assay for Inhibitors of JMJD2A-Tudor Domain. actives 4.4% (n = 390,000). AlphaScreen JMJD2A-Tudor / H3K4me3 peptide binding. AID 504339, 2011. Potency, µM (top dose mostly 114 µM), inactives show at the top dose activity change, negative = inhibition, actives largely listed as inhibitors; note: % is set by controls: 0 for no effect and ±100 for the full control effect; nearly all actives have a fitted effect of over 50% in size
HP1b chromo inh: HTS for Inhibitors of HP1-beta Chromodomain Interactions with Methylated Histone Tails; AlphaScreen HP1-beta / biotin-H3K9me3 peptide binding; Potency, µM (titrated, usually from 114 µM), without a hit: at the highest dose activity change, negative = inhibition, most hits filed as inhibitors; actives 0.56% (n = 390,000); note: nearly all actives have a fitted effect of over 70% in size
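AlphaScreen: HP1-beta (50 nM) preformed 30 min with biotin-H3(1-18)K9me3 peptide (50 nM) in PBS pH 7.4, 0.01% Tween-20. Compound added for 30 min at RT, then streptavidin donor/nickel chelate acceptor beads (10 ug/mL) for 30 min.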
L3MBTL1 inh: qHTS Assay for the Inhibitors of L3MBTL1; AlphaScreen L3MBTL1–H3K9me1 peptide binding; Potency, µM (doses to about 57.1 µM), without a hit: top-dose activity, negative = inhibition, hits mostly inhibitors; actives 0.66% (n = 230,000); AID 485360, 2010; note: % is set by controls: 0 for no effect and ±100 for the full control effect; nearly all actives have a fitted effect of over 60% in size
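Displacement of a biotinylated histone H3(1-15) peptide monomethylated at Lys9 (75 nM) from L3MBTL1 (50 nM) was measured by AlphaScreen after a 30 min room-temperature compound incubation; cefsulodin titration served as intraplate control.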
BAZ2B inh: qHTS Assay for Inhibitors of BAZ2B. Bromodomain adjacent to zinc finger domain protein 2B (Homo sapiens), Q9UIF8. AlphaScreen BAZ2B-H3K14Ac peptide displacement. Potency, µM (highest dose often 114 µM), without a hit: at the top dose activity change, negative = inhibition, usual class: inhibitors. actives 4.4% (n = 360,000); note: % is set by controls: 0 for no effect and ±100 for the full control effect; nearly all actives have a fitted effect of over 60% in size
Target sequence (Q9UIF8 whole entry, looked up, the tested form may be a part): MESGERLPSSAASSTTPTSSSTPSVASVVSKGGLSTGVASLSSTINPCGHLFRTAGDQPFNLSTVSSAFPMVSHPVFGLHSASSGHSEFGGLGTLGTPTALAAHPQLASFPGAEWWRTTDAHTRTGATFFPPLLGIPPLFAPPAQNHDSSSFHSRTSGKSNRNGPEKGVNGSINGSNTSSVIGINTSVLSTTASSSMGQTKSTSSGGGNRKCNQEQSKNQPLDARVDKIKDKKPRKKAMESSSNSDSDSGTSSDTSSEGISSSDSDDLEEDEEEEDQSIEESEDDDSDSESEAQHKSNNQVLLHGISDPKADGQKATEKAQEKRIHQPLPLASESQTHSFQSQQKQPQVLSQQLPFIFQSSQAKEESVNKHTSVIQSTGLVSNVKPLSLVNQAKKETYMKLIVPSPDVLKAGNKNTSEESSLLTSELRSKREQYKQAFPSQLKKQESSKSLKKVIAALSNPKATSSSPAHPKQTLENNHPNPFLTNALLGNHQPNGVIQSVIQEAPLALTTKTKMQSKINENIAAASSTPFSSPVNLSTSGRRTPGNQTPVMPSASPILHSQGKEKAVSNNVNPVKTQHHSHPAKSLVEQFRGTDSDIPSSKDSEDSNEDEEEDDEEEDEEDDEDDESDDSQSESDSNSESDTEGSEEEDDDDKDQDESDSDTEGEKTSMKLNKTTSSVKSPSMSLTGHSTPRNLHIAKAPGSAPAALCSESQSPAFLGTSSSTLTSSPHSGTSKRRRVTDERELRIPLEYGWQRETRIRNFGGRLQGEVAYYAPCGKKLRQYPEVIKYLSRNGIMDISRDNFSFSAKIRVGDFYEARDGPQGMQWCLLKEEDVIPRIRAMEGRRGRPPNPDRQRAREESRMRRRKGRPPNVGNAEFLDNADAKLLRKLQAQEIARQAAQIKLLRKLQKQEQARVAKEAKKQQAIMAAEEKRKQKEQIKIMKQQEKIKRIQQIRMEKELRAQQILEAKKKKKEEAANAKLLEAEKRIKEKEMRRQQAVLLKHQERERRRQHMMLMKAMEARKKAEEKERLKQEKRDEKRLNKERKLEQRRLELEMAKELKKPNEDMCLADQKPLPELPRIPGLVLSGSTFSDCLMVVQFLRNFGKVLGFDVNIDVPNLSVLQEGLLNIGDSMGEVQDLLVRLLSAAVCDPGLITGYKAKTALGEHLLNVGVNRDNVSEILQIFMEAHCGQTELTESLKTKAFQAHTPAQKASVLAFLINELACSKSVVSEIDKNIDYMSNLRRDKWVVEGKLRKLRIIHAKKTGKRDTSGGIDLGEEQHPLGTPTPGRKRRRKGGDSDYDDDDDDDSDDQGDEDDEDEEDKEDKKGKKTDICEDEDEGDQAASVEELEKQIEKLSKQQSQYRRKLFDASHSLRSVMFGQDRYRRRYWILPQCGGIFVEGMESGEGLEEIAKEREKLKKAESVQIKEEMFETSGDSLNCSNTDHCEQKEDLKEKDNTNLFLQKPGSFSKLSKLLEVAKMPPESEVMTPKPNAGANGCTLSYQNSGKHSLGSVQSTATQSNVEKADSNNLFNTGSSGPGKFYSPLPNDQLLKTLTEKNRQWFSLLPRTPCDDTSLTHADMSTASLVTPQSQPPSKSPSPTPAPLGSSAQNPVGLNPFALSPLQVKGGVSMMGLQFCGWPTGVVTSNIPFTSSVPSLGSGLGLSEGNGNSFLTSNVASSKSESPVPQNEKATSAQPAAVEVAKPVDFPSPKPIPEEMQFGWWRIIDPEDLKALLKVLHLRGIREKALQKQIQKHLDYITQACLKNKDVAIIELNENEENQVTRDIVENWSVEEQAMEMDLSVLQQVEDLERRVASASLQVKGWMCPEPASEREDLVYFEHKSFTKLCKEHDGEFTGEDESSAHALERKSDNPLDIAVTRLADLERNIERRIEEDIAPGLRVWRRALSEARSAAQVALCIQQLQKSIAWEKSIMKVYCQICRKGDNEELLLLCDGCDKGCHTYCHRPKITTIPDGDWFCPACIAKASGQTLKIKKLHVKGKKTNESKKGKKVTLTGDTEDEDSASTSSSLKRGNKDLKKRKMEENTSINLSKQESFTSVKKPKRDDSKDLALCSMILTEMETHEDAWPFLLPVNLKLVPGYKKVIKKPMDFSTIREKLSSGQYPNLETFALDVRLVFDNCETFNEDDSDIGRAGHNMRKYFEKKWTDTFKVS
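BAZ2B 50 nM plus b-H3(5-23)K14Ac 50 nM, PBS pH 7.4/0.01% Tween-20, 30 min RT; compound added (max 110 uM), 30 min RT; streptavidin donor/Ni-chelate acceptor beads 10 ug/mL final, 20 min dark; AlphaScreen read.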
G9a inh: qHTS Assay for Inhibitors of Histone Lysine Methyltransferase G9a | Histone-lysine N-methyltransferase EHMT2 (Homo sapiens), Q96KQ7 | actives 8.8% (n = 350,000) | G9a H3K9 monomethylation, AlphaScreen, 2 h | Potency, µM (series often up to 102 µM), for the others: top-dose activity, negative = inhibition, actives largely listed as inhibitors; note: % is set by controls: 0 for no effect and ±100 for the full control effect; nearly all actives have a fitted effect of over 75% in size
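G9a (20 nM) was preincubated 15 min with compound, then reacted 2 h at room temperature with 500 nM biotin-H3K9 peptide and 20 µM SAM. Monomethyl-H3K9 detected by AlphaScreen using anti-H3K9me1 antibody.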
Sfp PPTase inh: qHTS Assay for Inhibitors of Bacillus subtilis Sfp phosphopantetheinyl transferase (PPTase) | actives 3.5% (n = 310,000) | 4'-phosphopantetheinyl transferase ffp (Bacillus subtilis), Q9F4F7 | Biochemical Sfp PPTase activity, qHTS | AID 1490, 2009 | Potency, µM, without a hit: largest response in the series, negative = inhibition, usual class: inhibitors;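 note: the enzyme is Sfp with the accession as filed and its product quenches rhodamine fluorescence; 0% = enzyme reaction without inhibitor and -100% = no enzyme wells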
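Fluorescence-quenching assay with 15 nM Sfp, 5 uM rhodamine-CoA and 12.5 uM BHQ-2-labelled ybbR peptide in pH 7.6 Hepes/MgCl2 buffer. Enzyme was pre-incubated with compound for 15 min at room temperature. Rate was taken from the 30-min fluorescence change (525/598 nm).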
Numbers without * were called inactive; ? = inconclusive; nt = no result given; [ ] = another dose, or the depositor's remark. In the library only some 12% were active in any assay of this set; here they are far more common. Calls come from the whole dose curve; as a rule, active = well fitted curve in the direction sought with a large enough effect; inconclusive = small, poorly fitted or top-dose-only effect, or another doubt; inactive = no such curve, though single readings can be large; an effect the other way counts as inactive or inconclusive. Potency is the fitted concentration of half-maximal effect.

SMILES	JMJD2A Tudor inh	HP1b chromo inh	L3MBTL1 inh	BAZ2B inh	G9a inh	Sfp PPTase inh
C=CCc1c(C)nc2c(OC)cccc2c1Cl	-11.2%	27.4%	-2.9%	5.0%	2.7%	13.4%
CCc1nc(Nc2ccc(F)c(Cl)c2)c2c3c(sc2n1)CCCC3	49.5%	75.8%	nt	34.2%	-3.1%[59 µM]	nt
CC(C)N(Cc1cc2ccccc2[nH]c1=O)C(=O)c1ccco1	-9.0%	20.0%	nt	-8.9%	50.1µM*	50.1µM*
Cc1occc1C(=O)N1CCN(C(c2ccccc2)c2ccccc2)CC1	?	2.7%	?	?	39.8µM*	-6.7%
CC(C)N(C(=O)CSc1nnc(CN2CCCCCC2=O)n1-c1ccccn1)C(C)C	89.1µM*	?	nt	-27.2%	?	-3.3%
S=c1[nH]ccn1Cc1ccccc1	14.1µM*	-31.0%	-12.1%	-14.7%	6.31µM*	-25.9%
O=C(COC(=O)c1ccc([N+](=O)[O-])cc1Cl)NCc1ccco1	-12.8%	27.6%	-1.6%	-32.1%	2.7%[12.7 µM]	nt
C=C(C)C(=O)Nc1cccc(C2=NOC3(C2)C[C@@H](C(N)=O)N(C(=O)CC(c2ccccc2)c2ccccc2)C3)c1 (stereo not given in full)	20µM*	20µM*	nt	12.6µM*	?	0.8%
C=CCN1C(=O)/C(=C2/Sc3ccc(OC)cc3N2C)SC1=Nc1cccc(O)c1	-4.8%	62.1%	10.2%	-9.2%	1.6%[12.7 µM]	-7.1%
CN(C)Cc1cc(CN(C)C)c(O)c(CCc2ccccc2)n1	-19.8%[57.1 µM]	42.5%	nt	-28.2%	50.1µM*	-1.2%
COc1ccc(-c2oc3ccccc3c(=O)c2OCC(=O)O)cc1	?	-14.5%	-2.8%[11.4 µM]	-32.4%	2.4%	18.5%
Cc1cccc(-c2c(O)cc(=O)[nH]c2Cl)c1	-27.8%	15.6%	?	-24.3%	-42.5%	?
CC(=O)N(C(C)=O)c1nc2nc(C)cc(C)n2n1	?	-21.6%	-7.7%	56.2µM*	?	-19.5%
Cc1cc(C)nc(SCc2csc(N)n2)n1	3.7%	35.1%	6.5%	-21.1%	50.1µM*	35.5µM*
CCN(CC)C(=O)CSc1nc2c(c(-c3cccnc3)c1C#N)CCCC2	3.5%	48.1%	-3.2%	-17.6%	-6.1%	11.5%
CN(C(=O)/C=C/c1ccco1)c1ccccc1C(=O)O	-10.8%	60.1%	nt	?	25.1µM*	50.1µM*
CN(C)CCCN(C(=O)c1ccco1)c1nc2ccc(Cl)cc2s1	-16.2%	19.4%	-6.8%	?	?	-7.0%
COC(=O)[C@@H]1C[C@H]1[C@@H](NS(=O)(=O)c1ccc2ccccc2c1)c1ccccc1	nt	nt	nt	nt	nt	-4.2%
Cc1cccc(C(=O)Nc2cccc(OCc3cc(=O)n4ccccc4n3)c2)c1	-3.9%	11.0%[57 µM]	nt	3.9%	2.0%[59 µM]	nt
COc1ccc(Nc2nc(-c3cc4cccc(OC)c4oc3=O)cs2)cc1	-31.0%	1.5%	13.2%	?	44.7µM*	?
COC(=O)C1=C(CSc2nc3ccccc3s2)NC(=O)NC1c1ccc(F)cc1 (stereo not given)	-10.1%	-3.6%	-3.7%	4.9%	39.8µM*	-25.8%
CCn1c(C(C)NC(C)=O)nc2ccccc21 (stereo not given)	-4.2%	35.5%	nt	9.4%	20.0%	17.3%
CCN1CCN(C(=O)C(C)Nc2cc(Cl)c(OC)cc2OC)CC1 (stereo not given)	-29.3%	10.9%	-18.6%	nt	39.8µM*	-7.4%
N#C/C(=C/c1ccc(F)cc1)C(N)=S	-8.1%	-3.7%	46.9%	-15.4%	5.62µM*	35.5µM*
O=C(NCc1ccccn1)c1cc(-c2ccc(-c3ccccc3)cc2)nc2ccccc12	?	7.8%	-18.7%	?	3.16µM*	25.1µM*
SMILES	JMJD2A Tudor inh	HP1b chromo inh	L3MBTL1 inh	BAZ2B inh	G9a inh	Sfp PPTase inh
Cc1ccc(/C=C/C(=O)c2ccc(C)cc2)cc1	-1.5%	19.6%	10.7%	11.2%	7.9%[59 µM]	-2.7%
COC(=O)c1c(N(S(C)(=O)=O)S(C)(=O)=O)sc2c1CCN(c1ncc(C(F)(F)F)cc1Cl)C2	-30.0%	-1.2%	nt	-5.9%	?	56.2µM*
O=c1cc(-c2ccccc2)nc2cc(-c3ccco3)[nH]n12	1.4%	27.5%	-7.3%	-25.1%	?	25.1µM*
Cc1c(NC(=O)CSc2n[nH]c(=O)n2-c2ccccc2)c(=O)n(-c2ccccc2)n1C	22.4µM*	?	nt	-6.8%	-0.8%	18.5%
CCn1c(=O)n(CC)c2cc(N3CCCC3)c(NC(=O)c3ccccc3)cc21	-29.3%	1.2%	nt	?	39.8µM*	-7.6%
COc1cc(S(=O)(=O)Nc2ccc3nc(C)sc3c2)ccc1NC(C)=O	-10.7%	56.5%	-4.8%	-9.4%	?	nt
COc1ccc(-c2nc(CSc3nc4ncccc4[nH]3)c(C)o2)cc1OC	-27.1%	21.5%	nt	-15.9%	?	nt
COc1ccc(S(=O)(=O)c2cn(C)c3cc(N4CCCCCC4)c(F)cc3c2=O)cc1	-1.7%	29.1%	nt	2.6%	6.3%[59 µM]	nt
COc1ccc(N=C2SCC(c3ccccc3)=NN2C)cc1	-11.2%	27.4%	-7.9%	-10.6%	37.3%	-7.4%
COc1ccccc1CNc1nc(-c2ccco2)nn1S(=O)(=O)c1ccc(C)cc1	-4.0%	35.7%	nt	-21.1%	?	nt
Clc1cccc(CSc2ccc(-c3ccco3)nn2)c1	71.5%	9.0%	nt	8.8%	15.8µM*	35.5µM*
CCSc1nnc(CNC(=O)C23CC4CC(CC(C4)C2)C3)n1Cc1ccccc1	?	41.5%	5.0%	6.1%	31.6µM*	-4.3%
CCN(CC)S(=O)(=O)c1ccc(C)c(NC(=O)COc2ccc(Cl)cc2Br)c1	-15.0%	39.8%	2.1%	-28.9%	44.7µM*	7.6%
Cc1ccc(C(C)C)c(OCCN(C)C)c1	2.82µM*	?	nt	35.5µM*	3.55µM*	?
N#Cc1nc(Nc2ccc(F)cc2)nc(NC2CCCC2)n1	-20.5%	nt	nt	nt	nt	nt
COc1ccccc1-c1ccc(SCc2ccccc2F)nn1	38.5%	117.4%	30.0%	88.3%	101.7%	9.7%
